A selection: hits, their analogues and other compounds. The true share with any hit is near 2.4%.
CHT inh: inhibitors of human choline transporter CHT. High affinity choline transporter 1 (Homo sapiens), Q9GZV3. CHT-expressing cells, membrane potential dye, choline response; stronger effect = lower value. B-score at 10 µM. hit rate 0.86% among 310,000;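 active = B-score over 3 SD under the library average, and starting fluorescence ratio not unusually high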;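 note: choline stimulus applied at its EC90 after an EC20 pre-addition; B-score computed on integrated fluorescence ratio after choline addition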
Target sequence (Q9GZV3 whole entry, looked up): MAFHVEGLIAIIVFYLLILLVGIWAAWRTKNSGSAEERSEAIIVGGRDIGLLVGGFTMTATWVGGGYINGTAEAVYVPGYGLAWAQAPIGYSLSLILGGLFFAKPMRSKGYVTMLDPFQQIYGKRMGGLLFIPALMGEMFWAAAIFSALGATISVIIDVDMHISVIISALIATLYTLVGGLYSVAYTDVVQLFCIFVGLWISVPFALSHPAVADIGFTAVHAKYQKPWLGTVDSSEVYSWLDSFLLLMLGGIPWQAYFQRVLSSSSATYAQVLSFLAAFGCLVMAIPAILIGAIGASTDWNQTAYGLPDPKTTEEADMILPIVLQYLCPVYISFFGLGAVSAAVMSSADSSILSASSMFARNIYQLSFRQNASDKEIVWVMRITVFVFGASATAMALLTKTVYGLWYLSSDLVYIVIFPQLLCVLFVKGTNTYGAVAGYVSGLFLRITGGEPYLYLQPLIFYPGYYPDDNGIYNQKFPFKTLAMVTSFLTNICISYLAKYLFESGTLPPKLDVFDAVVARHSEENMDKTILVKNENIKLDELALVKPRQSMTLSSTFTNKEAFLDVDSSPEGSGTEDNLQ
CHT PAM: CHT positive allosteric modulators, primary screen, cell-based, membrane potential dye, choline EC20; CHT-expressing cells; stronger effect = higher value; LV-AA mutant CHT in HEK293 cells; B-score at 10 µM; hit rate 0.49% among 310,000;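 active = initial fluorescence not abnormally high and integrated response B-score, plate-corrected, over 3 SD above library mean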
ANO1 block: TMEM16A chloride channel inhibitors, primary screen, cell-based, HTS; HEK293 TMEM16A/YFP iodide influx fluorescence, ionomycin; normalized B-score (activity score, 25-100; higher = stronger inhibition) at 10 µM; hit rate 1.2% among 310,000; AID 588511, 2011;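 active = ratio plate-corrected score three or more library SD toward inhibition, starting fluorescence score within five deviations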;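 note: score derived from kinetic fluorescence span divided by baseline fluorescence per well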
ANO1 activ: TMEM16A chloride channel activators or potentiators, primary screen, cell-based, HTS; B-score at 10 µM; AID 623877, 2012; hit rate 0.3% among 340,000; Anoctamin-1 (Mus musculus), Q8BHY3; HEK293 TMEM16A/YFP-H148Q/I152L, iodide quench fluorescence; stronger effect = lower value;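 active = fluorescence-ratio B-score plate-corrected deviation score at least 3 library SD below zero, with starting fluorescence score within 5 deviations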;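 note: channel opened by trigger with iodide after compound preincubation; score built on the fluorescence ratio of max minus min over baseline; more negative score means more quench and so TMEM16A activation or potentiation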
Starred values were filed as active, the others as inactive; i = inactive; nt = no result given.

SMILES | CHT inh | CHT PAM | ANO1 block | ANO1 activ
Cc1ccc(-c2ccc(/C=C3\C(=O)ON=C3c3ccccc3)o2)c([N+](=O)[O-])c1 | i | i | 100* | -5.65*
CC1CC(=O)N(c2ccc(NCc3ccccc3Cl)c([N+](=O)[O-])c2)C1=O (stereo not given) | i | i | i | i
FC(F)(F)c1cccc(NC(=S)Nc2ccc(Cl)cc2Cl)c1 | i | i | 100* | i
COc1ccc(-c2nn(-c3ccccc3)cc2C(=O)N/N=C/c2ccc([N+](=O)[O-])o2)cc1 | i | i | i | -6.87*
COc1cc([N+](=O)[O-])cc(/C=C2/SC(=S)N(Cc3ccccc3)C2=O)c1O | -5.76* | i | i | i
Cc1csc(NC(=O)CSc2ncnc3c2cnn3-c2ccccc2Cl)n1 | i | i | 100* | i
Cc1ccc2c(c1)c1c3n2CCN(CC(N)=O)C3CCC1 (stereo not given) | i | i | i | i
Cc1ccc(SCCNC(=O)/C=C/c2ccccc2Cl)cc1 | i | i | 25* | i
CCC1(c2ccccc2)NC(=O)N(CC(=O)Nc2ccc(N3CCOCC3)cc2)C1=O (stereo not given) | nt | nt | nt | i
Cc1ccc(S(=O)(=O)N2CCN(C(=O)CCOc3cc(C)ccc3C)CC2)cc1 | nt | nt | nt | -43.9*
CSc1nnc(NC(=O)c2nc(S(=O)(=O)Cc3ccccc3)ncc2Cl)s1 | -9.2* | i | i | i
O=C(COc1ccc(Cl)cc1)Nc1nc(-c2cccs2)cs1 | i | i | 100* | i
COc1ccc(OC)c(/C=C2\SC(N3CCCC(C)C3)=NC2=O)c1 (stereo not given) | i | i | 100* | i
Cc1ccc2nc(-c3ccccc3)c(-c3ccccc3)nc2c1 | i | i | i | i
O=C(Nc1nnc(C2CC2)s1)c1cc(S(=O)(=O)N2CCN(c3ccccc3)CC2)ccc1Cl | i | i | i | i
CC(C)Cc1nc2oc3c(NCC(C)O)ncnc3c2c2c1CCCC2 (stereo not given) | -7.58* | i | i | i
CCOc1cccc2sc(N(CCN(C)C)C(=O)c3cc4ccccc4cc3OC)nc12 | i | i | i | i
COC(=O)c1c[nH]c(=S)n1Cc1ccccc1 | nt | nt | nt | -5.44*
COc1cc(/C=C2\C(=N)N3N=CSC3=NC2=O)cc(Br)c1OC(=O)c1ccco1 | i | i | i | -8.87*
O=C(O)CSc1nnc(COc2ccccc2)n1-c1ccccc1 | i | i | i | i
COC(=O)N/N=C(\C)c1ccc2ccccc2c1OC(F)F | i | i | i | i
COc1ccccc1N1CCN(C2CCCCC2NS(=O)(=O)c2ccc(Cl)cc2)CC1 (stereo not given) | i | i | i | -32.7*
O=C1CC(N2CCCN(C3CC(=O)N(c4ccc(F)cc4)C3=O)CC2)C(=O)N1c1ccc(F)cc1 (stereo not given) | i | i | i | -8.57*
Cc1ccc(SCCC(=O)OCC(=O)Nc2ccc(S(N)(=O)=O)cc2)cc1 | i | i | i | -4.91*
CC(=O)c1cnc(SCc2ccc(Cl)cc2)nc1C | i | i | i | i
SMILES | CHT inh | CHT PAM | ANO1 block | ANO1 activ
Cc1ccnc2c1ccc1cccnc12 | nt | nt | nt | i
Cc1ccc(OCC(=O)NNC(=O)C(C)Sc2ncnc3sc(C)c(C)c23)cc1 (stereo not given) | i | i | 100* | i
Cc1noc(C)c1COC(=O)c1csc2c1CCCC2 | nt | nt | nt | i
O=C(Cc1ccccc1[N+](=O)[O-])NCCSCc1c(F)cccc1Cl | i | i | i | i
COc1ccc(OCCN2CCN(C(=O)c3ccc(OC)cc3)CC2)cc1 | i | i | 100* | i
CC1(C)Cc2c(cnn2-c2ccc(F)cc2)C(NC(=O)c2ccco2)C1 (stereo not given) | i | i | i | i
COCCCNC(=O)CNC(=O)c1nn(-c2ccc(OC)c(Cl)c2)c(=O)c2ccccc12 | i | i | i | i
Cc1[nH]n(-c2ccccc2)c(=O)c1/C=N/NC(=O)c1cccc([N+](=O)[O-])c1 | i | i | i | i
CN(C)c1ncc(S(=O)(=O)c2ccc(Cl)cc2)c(-c2ccc(Cl)cc2Cl)n1 | i | i | i | -7.69*
O=[N+]([O-])c1ccccc1-c1ccc(/C=N/n2cnnc2)o1 | i | i | i | i
N#CC1(c2ccccc2)CCC(=NNS(=O)(=O)c2ccccc2)CC1 (stereo not given) | nt | nt | nt | i
CCn1cc(C(=O)O)c(=O)c2cc(F)c(N3CCN(C)CC3)cc21 | i | 6.39* | i | i
Cc1csc(NC(=O)CSc2nccn2Cc2ccco2)n1 | i | i | i | i

Screening results deposited in PubChem by Johns Hopkins Ion Channel Center.
